In PubChem BioAssay AID1628 (Sanford-Burnham Center for Chemical Genomics, 2009) one finds z-score data, which are given here for 56 molecules.

SMILES strings stand for the structures. About 930 (0.49%) of roughly 190,000 compounds were called active. Some of the results follow. Entries with a potency or affinity are not part of this list. Unmarked numbers belong to inactive results.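 The calls were made as follows: active = z-score of insulin promoter reporter brightness in nuclei below -3 at 5 µM, with at least 500 cells counted; inconclusive = wells with under 500 cells, flagged as toxic or sparse; inactive = the rest.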

A short description of the assay: insulin promoter down-regulators in MIN6 cells, imaging, high-content screening, mouse beta cells (AID 1628). As to conditions: MIN6 insulin promoter GFP reporter, at 5 µM, stronger effect = lower value.
`Cc1cc(N2C(=O)c3ccccc3C2=O)n(C)n1`: the z-score was 3.77. For `N#CCCn1cc(C(CC(=O)c2ccc(Br)cc2)C(=O)O)c2ccccc21` (stereo unspecified), the z-score was -4.89 (active). In the case of `CCc1nnc(NC(=O)CSc2ccc(-c3cccs3)nn2)s1`, the z-score was 1.38. To `Cc1ccc(/C=N/NC(=O)NC2CCCCC2)o1` belongs -4.13 (active). Under `Cc1cc(/C=C2/C(=O)N(C)C(=S)N2C)ccc1N1CCCC1` stands 15.4; under `COc1ccccc1NC(=O)/C=C1\SCC(=O)N1C`, 4.67; under `CN(C)Cc1nc2ccccc2c(=O)n1Cc1nc(C(C)(C)C)cs1`, -4 (active).

As to `CC(=O)NC(c1ccc(Cl)cc1)c1c(O)ccc2ccc(O)cc12` (stereo unspecified), the z-score was 10.6. Under `COc1ccc2c(C)cc(SCC(=O)N(C)C3CCS(=O)(=O)C3)nc2c1` (stereo unspecified) stands 4.13; under `O=C1N/C(=N/Nc2ccccc2)S/C1=C\c1ccccc1`, 3.19. Under `O=C(NC1CC1)C1CCCN1C(=O)NC1CCCCC1` (stereo unspecified) stands 2.65; under `Fc1ccc(-c2nnc3ccc(N4CCc5ccccc5C4)nn23)cc1`, -3.5 (active); under `CN1CCN(Cc2nc(N)nc(Nc3ccc4c(c3)OCCO4)n2)CC1`, 4.73.

With `O=C(CCSc1ccc(Cl)cc1)NN=C1CCCCCC1`, the z-score is 3.37. For `N#C/C(=C\c1ccc(N2CCCCC2)o1)C(=O)Nc1cccc(Br)c1`, the z-score was 12.9. Under `CCC(c1nnnn1C1CCCC1)N(Cc1cccs1)Cc1cc2cc(C)ccc2[nH]c1=O` (stereo unspecified) stands -3.35 (active); under `CCN1/C(=C/c2cc[n+](CCCS(=O)(=O)[O-])c3ccccc23)Sc2ccccc21`, 6.08. Under `CS(=O)c1nc(-c2ccc(Br)cc2)cc(-c2ccccc2)c1C#N` (stereo unspecified) stands -4.24 (active); under `CNC(=S)Nc1ccc([N+](=O)[O-])cc1`, 4.22. To `O=C(Nc1nnc(-c2ccc(Cl)s2)o1)C1CC1` belongs 2.8; to `COc1ccc(/C=C2\C(=O)NC(=S)N2C(=O)c2ccc(F)cc2)cc1`, 4.23; to `Cc1cn(S(=O)(=O)c2ccc(Br)c3ccccc23)cn1`, -4.36 (active). As for `O=c1c(Cl)c2oc3ccccc3nc-2c2ccccc12`, the z-score was 6.06.

As for `COc1ccc(/C=C2/SC(=O)N(CCNC(=O)C3CCCN3C(=O)c3cccs3)C2=O)cc1` (stereo unspecified), the z-score was -4.56 (active). Turning to `CCN(CC)S(=O)(=O)c1cccc(S(=O)(=O)c2cccc(S(=O)(=O)N(CC)CC)c2)c1`, the z-score is -4.75 (active).

In the case of `Cc1cc(F)c(F)c(C(=O)N2CCOCC2)c1`, the z-score is 1.59. To `Cc1cc(/C=C2\NC(=S)N(C)C2=O)ccc1N1CCCC1` belongs 14.3. Under `Cc1ccc(/C(C#N)=C\c2ccc(N3CCOCC3)o2)cc1` stands 6.7. To `O=c1c([N+](=O)[O-])cccn1Cc1ccc(F)cc1Cl` belongs 3.36; to `CCN(CC)CCN(Cc1cc2ccc(C)cc2[nH]c1=O)C(=O)NC1CCCCC1`, -4.95 (active).

Regarding `O=C(CCC(=O)c1ccc(F)cc1)Nc1cccc(C(F)(F)F)c1`, the z-score was -5.11 (active). To `NC(=O)CC[C@@H]1NC(=O)[C@@H]2CCCN2C(=O)c2cc([N+](=O)[O-])cc(I)c2NCCCC[C@@H](C(=O)NC(CC(=O)O)C(N)=O)NC1=O` (stereo partly specified) belongs -4.71 (active); to `COc1ccc(S(=O)(=O)N(C)CC(=O)Nc2ccc3c(c2)OCO3)cc1OC`, -5.9 (active). Regarding `NC(CO)C(O)c1ccc([N+](=O)[O-])cc1` (stereo unspecified), the z-score was -0.09.

On to `COc1ccc(C2C(C(=O)N3CCOCC3)CCC(=O)N2c2ccc(OC)cc2)cc1` (stereo unspecified), for which the z-score was 3.73. To `CCCCCOC(=O)C1=C(C)Nc2nnnn2C1c1ccc(OC)c(OC)c1OC` (stereo unspecified) belongs 3.26. On to `O=C(C1=C[C@H](C2CC2)C[C@H](OCCCCO)O1)N1CCN(Cc2ccccc2)CC1`, for which the z-score is 3.72. To `CCC(C)(C(=O)NC1CCCC1)N(C(=O)CNC(C)=O)c1ccccc1` (stereo unspecified) belongs 3.46; to `CCN(CC)c1ccc(/C=N/N2CCN(Cc3ccc(Cl)cc3)CC2)c(O)c1`, -5.88 (active); to `O=C(CSc1nc2ccc(Cl)cc2o1)NCc1ccc2c(c1)OCO2`, 3.95. As to `COc1cc(NC(=O)CN(C)Cc2ccc(OC(F)F)cc2)c(C)cc1[N+](=O)[O-]`, the z-score was -4.52 (active). Under `CCCCNC(=S)NC(=O)c1ccc(Cl)cc1Cl` stands 3.14. Under `CCCn1c(CN2CCN(c3cccc(Cl)c3)CC2)nc2c1c(=O)n(C)c(=O)n2C` stands -6.4 (active); under `CCOC(=O)Cc1csc(NC(=O)c2sc3nc4c(C)cc(C)cc4cc3c2N)n1`, 4.73; under `O=C(Nc1ccc(F)cc1)NC1CCN(Cc2ccccc2)CC1`, -3.27 (active). `COc1cc(/C=C(\C#N)c2nc3ccccc3o2)ccc1O`: the z-score is 4.56. To `Cc1ccc(N=C2NC(=O)/C(=C/c3cn(C)c4ccccc34)S2)cc1C` belongs 3.02. Take `C1=C(c2ccccc2)Nc2nnnn2C1`: the z-score is 3.1. Under `COc1ccc(Cl)cc1NC(=O)CN(C)C(=O)COc1ccccc1F` stands 4.38; under `c1ccc2c3c([nH]c2c1)C1(CCCCC1)NCC3`, -0.6.

Consider `CSC(=Nc1cccc(C)c1)NC#N`, for which the z-score is -5.35 (active).

On to `CCOC(=O)c1c(C)nc2c(c1C)c(=O)oc1ccccc12`, for which the z-score is 0.62.

In the case of `Cc1sc2ncnc(NCCCn3ccnc3)c2c1C`, the z-score was -3.16 (active). Under `CCOC(=O)N1CCN(S(=O)(=O)c2ccc3c(c2)oc(=O)n3C)CC1` stands 3.1; under `CCn1c(=NC(=O)c2ccc(S(=O)(=O)N(C)C)cc2)sc2cccc(OC)c21`, -5.14 (active); under `O=C(O)c1cc(-c2ccncc2)nc2ccc(F)cc12`, 3.
